# Only some compounds are listed: those with a hit (about 2.8% of all), similar ones and a draw of the others.
# POLI inh: qHTS for Inhibitors of Polymerase Iota; DNA polymerase iota (Homo sapiens), Q9UNA4; Pol iota fluorescent replication assay, 10 min; Potency, µM (series often up to 115 µM), for inactives: at the top dose activity, negative = inhibition, most hits filed as inhibitors; 390,000 compounds, 1% hits; AID 588590, 2011; note: potency is the fitted concentration of half-maximal effect
# Target sequence (Q9UNA4 whole entry, looked up): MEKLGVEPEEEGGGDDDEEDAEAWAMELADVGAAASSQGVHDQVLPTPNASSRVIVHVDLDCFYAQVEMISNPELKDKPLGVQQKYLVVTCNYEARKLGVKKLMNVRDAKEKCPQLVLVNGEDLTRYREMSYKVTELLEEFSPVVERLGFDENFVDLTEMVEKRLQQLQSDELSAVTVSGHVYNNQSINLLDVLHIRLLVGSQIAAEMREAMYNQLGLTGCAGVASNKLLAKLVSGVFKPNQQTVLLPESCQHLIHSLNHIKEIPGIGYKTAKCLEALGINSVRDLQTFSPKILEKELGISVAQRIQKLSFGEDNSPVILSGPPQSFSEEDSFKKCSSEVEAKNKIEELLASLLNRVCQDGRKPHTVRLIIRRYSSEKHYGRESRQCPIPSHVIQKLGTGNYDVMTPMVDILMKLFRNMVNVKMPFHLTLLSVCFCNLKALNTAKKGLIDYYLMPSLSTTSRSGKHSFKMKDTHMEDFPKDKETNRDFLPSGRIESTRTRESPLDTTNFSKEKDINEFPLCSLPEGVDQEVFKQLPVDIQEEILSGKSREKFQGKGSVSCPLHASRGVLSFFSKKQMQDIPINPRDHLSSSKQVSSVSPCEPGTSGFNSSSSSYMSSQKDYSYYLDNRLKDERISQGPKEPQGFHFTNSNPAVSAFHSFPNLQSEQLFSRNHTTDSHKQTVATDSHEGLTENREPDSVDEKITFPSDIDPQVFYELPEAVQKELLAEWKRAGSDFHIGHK
#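 Pol iota at 10 nM preincubated 15 min with compounds at room temperature; reaction started with fluorescent substrate, 50 nM final. Fluorescence read kinetically at 0 and 10 min; buffer-only wells as negative control.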
# Pol kappa inh-1: qHTS for Inhibitors of Polymerase Kappa; AID 588579, 2011; Potency, µM (highest dose often 107 µM), inactives show at the top dose activity, negative = inhibition, usual class: inhibitors; 400,000 compounds, 0.53% hits; DNA polymerase kappa (Homo sapiens), Q9UBT6; purified Pol kappa, fluorescent DNA synthesis assay, 10 min; note: potency is the fitted concentration of half-maximal effect; % is set by controls: 0 for no effect and ±100 for the full control effect
#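 Fluorescent qHTS in 1536-well format: enzyme (10 nM) and compound sat 15 min at room temperature before 50 nM substrate (final) was added. Signal taken at 0 and 10 min; no-enzyme buffer wells were negative controls.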
# WRN helicase inh-1: qHTS for Inhibitors of WRN Helicase; Potency, µM (titrated, usually from 114 µM), inactives show at the top dose activity change, negative = inhibition, actives largely listed as inhibitors; WRN helicase unwinding, fluorescent forked duplex, kinetic; 360,000 compounds, 0.46% hits; Bifunctional 3'-5' exonuclease/ATP-dependent helicase WRN (Homo sapiens), Q14191; note: potency is the fitted concentration of half-maximal effect; % is set by controls: 0 for no effect and ±100 for the full control effect; nearly all actives have a fitted effect of over 55% in size
#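 Kinetic fluorescence helicase assay: unwinding of a quenched forked DNA duplex (100 nM final) with 2 mM ATP final raises red fluorescence (525/598 nm). Compounds sat 15 min at room temperature with 20 nM WRN beforehand.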
# PI5P4Ka inh: qHTS for Inhibitors of phosphatidylinositol 5-phosphate 4-kinase (PI5P4K). Phosphatidylinositol 5-phosphate 4-kinase type-2 alpha (Homo sapiens), P48426. PI5P4Kalpha enzyme, ADP-Glo luminescence, 60 min; hits give low values. max response, %. 330,000 compounds, 1.2% hits. AID 652105, 2013; active = max response of -50% or lower; inconclusive = between -30% and -50%; inactive = -30% or higher; note: value at the top dose of about 77 µM; % is set by controls: 0 for no effect and ±100 for the full control effect
#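 Human PI5P4Kalpha with substrate in 0.038 M HEPES pH 7.4, 0.28 mM EGTA, 0.1% CHAPS, 5% DMSO; reaction started with 5 microM ATP (final), 60 min at room temperature. ADP formed read by ADP-Glo luminescence.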
# Pol eta inh-1: qHTS for Inhibitors of Polymerase Eta; recombinant Pol eta, fluorescent DNA replication assay; Potency, µM (titrated, usually from 114 µM), for the others: at the top dose activity change, negative = inhibition, hits mostly inhibitors; 390,000 compounds, 1.2% hits; AID 588591, 2011; note: potency is the fitted concentration of half-maximal effect; % is set by controls: 0 for no effect and ±100 for the full control effect
#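 Pol eta at 10 nM preincubated with compounds 15 min at room temperature; reaction started with fluorescent substrate (50 nM final) and read kinetically at 0 and 10 min.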
# Pol beta inh: qHTS Assay for Inhibitors of DNA Polymerase Beta. P06746. Pol beta primer extension/strand displacement, fluorescence kinetic. Potency, µM (highest dose often 114 µM), inactives show at the highest dose activity change, negative = inhibition, most hits filed as inhibitors. 340,000 compounds, 1.3% hits. AID 485314, 2010; note: potency is the fitted concentration of half-maximal effect; % is set by controls: 0 for no effect and ±100 for the full control effect
#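 Values derive from four-parameter Hill fits of normalized kinetic data: reads at 0 and 10 min following addition of 50 nM substrate to 10 nM Pol beta preincubated 15 min with compound.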
# GALK inh confirm: Confirmation Assay for Inhibitors of Human Galactokinase (GALK). shares compounds with Pol eta inh-1. purified GALK, Kinase-Glo ATP depletion luminescence. Potency, µM (doses to about 115 µM), for the others: at the highest dose activity, negative = inhibition, usual class: inhibitors. 150 compounds, 70% hits
# GALK redox cs: Confirmatory Assay for Inhibitors of Human Galactokinase (GALK): Phenol-HRP redox assay counterscreen. 150 compounds, 40% hits. Potency, µM (series often up to 115 µM), without a hit: at the top dose activity change, negative = H2O2 signal, most hits filed as inhibitors. AID 2035, 2009. Phenol red-HRP H2O2 redox cycling, absorbance 600 nm. shares compounds with Pol eta inh-1
# HEK293 tox: Secondary Assay for Inhibitors of Human Galactokinase (GALK): HEK-293 Cell Viability Assay | HEK-293 viability, ATP luminescence (CellTiter-Glo), 24/48 h | 170 compounds, 10% hits | shares compounds with Pol eta inh-1 | Potency, µM (series often up to 46.1 µM), for the others: at the highest dose activity change, negative = cytotoxicity, most hits filed as inhibitors; note: potency is the fitted concentration of half-maximal effect; % is set by controls: 0 for no effect and ±100 for the full control effect
# Pol kappa inh-2: qHTS for Inhibitors of Polymerase Kappa: Confirmatory Assay for Cherry-picked Compounds. 920 compounds, 76% hits. purified Pol-kappa, fluorescent strand-displacement substrate. shares compounds with Pol eta inh-1. AID 720501, 2013. Potency, µM, actives largely listed as inhibitors; note: potency is the fitted concentration of half-maximal effect
# Pol eta inh-2: qHTS for Inhibitors of Polymerase Eta: Confirmatory Assay for Cherry-picked Compounds. shares compounds with Pol eta inh-1. Pol eta primer extension, TAMRA/BHQ fluorescence, 10 min. Potency, µM, actives largely listed as inhibitors. 2,600 compounds, 64% hits; note: potency is the fitted concentration of half-maximal effect
# WRN helicase inh-2: qHTS for Inhibitors of WRN Helicase: Confirmatory Assay for Cherry-picked Compounds | shares compounds with WRN helicase inh-1 | WRN helicase DNA unwinding, fluorescence kinetic | Potency, µM (highest dose often 57.1 µM), inactives show at the top dose activity, negative = inhibition, actives largely listed as inhibitors | 610 compounds, 63% hits | AID 720497, 2013; note: potency is the fitted concentration of half-maximal effect; nearly all actives have a fitted effect of over 65% in size
# TO displacement: qHTS for Inhibitors of WRN Helicase: Thiazole Orange DNA Binding Counterscreen; AID 720499, 2013; shares compounds with WRN helicase inh-1; Potency, µM (doses to about 57.1 µM), inactives show top-dose activity change, negative = inhibition, most hits filed as inhibitors; 610 compounds, 10% hits; thiazole orange DNA binding displacement, fluorescence;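 note: drop in dye fluorescence marks compound binding to DNA; potency is the fitted concentration of half-maximal effect; % is set by controls: 0 for no effect and ±100 for the full control effect; nearly all actives have a fitted effect of over 60% in size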
# BLM helicase inh: qHTS for Inhibitors of WRN Helicase: BLM Helicase Counterscreen for WRN Inhibitors; shares compounds with WRN helicase inh-1; 610 compounds, 60% hits; Potency, µM (doses to about 57.1 µM), for inactives: top-dose activity change, negative = inhibition, most hits filed as inhibitors; Recombinant BLM helicase DNA unwinding, red fluorescence; AID 720503, 2013; note: potency is the fitted concentration of half-maximal effect; nearly all actives have a fitted effect of over 60% in size
# ADP-Glo counter: qHTS for Inhibitors of PI5P4K: ADP-Glo counter assay; shares compounds with PI5P4Ka inh; ADP-Glo detection counter-screen, luciferase luminescence, no enzyme; Potency, µM (top dose mostly 76.9 µM), inactives show at the highest dose activity change, negative = inhibition, actives largely listed as inhibitors; 1,100 tested, under 10 active
# Active calls of the source: *; i = inactive; ? = inconclusive; · = not tested or not shown; [ ] = remark or other dose. Unless noted, calls come from the whole dose curve; as a rule, active = well fitted curve in the direction sought with a large enough effect; inconclusive = small, poorly fitted or top-dose-only effect, or another doubt; inactive = no such curve, though single readings can be large; an effect the other way counts as inactive or inconclusive.
SMILES,POLI inh,Pol kappa inh-1,WRN helicase inh-1,PI5P4Ka inh,Pol eta inh-1,Pol beta inh,Pol eta inh-2,WRN helicase inh-2,TO displacement,BLM helicase inh,others
COC(=O)c1cc(NC(=O)c2ccc3c(c2)NC(=O)c2ccccc2S3)cc(C(=O)OC)c1,?,-31.8%,·,·,50.1µM*,6.31µM*,?,13.6µM*,205.9%,1.92µM*,Pol kappa inh-2=9.47*
C=CCN1C(=O)/C(=C/C=C2/N(CC)c3ccc(S(=O)(=O)N(C)C)cc3N2CC)SC1=S,?,-18.1%,5.32µM*,-13.9,44.7µM*,4.47µM*,37.9*,9.61µM*,i,9.61µM*,
O=C(O)CC(C(=O)O)N1C(=O)/C(=C/c2ccc(-c3nc4ccccc4s3)o2)SC1=S (stereo not drawn),1µM*,4.47µM*,28.2µM*,-10.6,2.82µM*,10µM*,30.1*,21.5µM*,150.9%,-13.9%,
CCOc1cc(/C=C2\C(=O)ON=C2c2ccccc2)cc(Br)c1O,?,0.5%,?,-78.6*,?,5.3%,·,?,-2.2%,?,GALK inh confirm=?;GALK redox cs=0.2%;HEK293 tox=5.9%
CCOC(=O)c1ccc(-c2ccc(/C=C(\C#N)c3nc4ccc(C)cc4[nH]3)o2)cc1,2.6%,-4.7%,·,·,·,?,·,·,·,·,
COC(=O)CC1Oc2ccc(C)cc2-n2cc(-c3ccc(C)cc3)nc21 (stereo not drawn),-20.1%,4.2%,·,·,-2.6%,28.7%,·,·,·,·,
O=C(Nc1ccccc1C(F)(F)F)C1CCN(c2nnc(-n3cccc3)s2)CC1,7.9%,-3.1%,·,·,-6.7%,?,·,·,·,·,
N#C/C(=C\c1ccc(-c2ccc(Cl)c(C(=O)O)c2)o1)c1nc2ccccc2[nH]1,22.4µM*,-24.9%,·,·,22.4µM*,?,60.1*,19.2µM*,?,13.6µM*,
CC1=NN(c2ccc(C(=O)O)cc2)C(=O)/C1=C\c1ccc(OC(=O)c2cccs2)cc1,?,-17.6%,5.32µM*,15.0,22.4µM*,?,?,17.1µM*,-7.1%,?,
O=C(/C=C\c1ccc2c(c1)OCO2)NC1CC(=O)N(c2cccc(F)c2)C1 (stereo not drawn),15.3%,-1.6%[60.1 µM],·,·,-20.3%,-9.8%,·,·,·,·,
CCOC(=O)C1=C(COC(=O)COc2ccc(Br)cc2)NC(=O)NC1C (stereo not drawn),10.7%,-14.4%,1.7%,6.6,2.8%,·,·,·,·,·,
O=S(=O)(Cc1ccccc1)N(O)c1ccccc1,71.1%,-3.9%,?,-17.4,-7.0%,9.3%,·,0.9%,-6.8%,0.1%,
COc1cc2nc(N3CCOCC3)nc(NC3CCN(C)CC3)c2cc1OC,-6.6%,-16.9%,·,·,·,·,·,·,·,·,
O=c1c(C(c2ccc(O)cc2)c2c(O)nc3n(c2=O)CCS3)c(O)nc2n1CCS2,-26.1%,-39.5%,15µM*,-58.8*,20µM*,3.2%,?,?,-7.7%,?,
O=C(Nc1ccc(O)c2c(=O)cc(-c3ccccc3Cl)oc12)c1ccc(Cl)c(Cl)c1,?,16.6%,0.4%,0.0,-0.2%,-13.3%,·,·,·,·,ADP-Glo counter=-5.7%
CC1=NOC(=O)/C1=C\c1ccc(-c2cccc(Cl)c2)o1,?,-12.4%,13.4µM*,?,20µM*,?,?,?,-12.2%,7.64µM*,
N#C/C(=C\c1ccc(-c2ccc(C(=O)O)cc2)o1)c1nc2ccccc2[nH]1,31.6µM*,?,?,?,28.2µM*,?,33.8*,19.2µM*,179.1%,24.1µM*,Pol kappa inh-2=13.4*
O=C(Cc1ccccc1F)Nc1cc(S(=O)(=O)N2CCCCC2)ccc1N1CCOCC1,·,·,2.4%,-14.4,-4.8%,·,·,·,·,·,
CCCc1cc(=O)[nH]c(SCC(=O)Nc2sc3c(c2C#N)CCC(C)C3)n1 (stereo not drawn),50.1µM*,79.4µM*,-32.2%,-54.4*,25.1µM*,17.8µM*,?,·,·,·,ADP-Glo counter=0.8%
O=c1c2ccccc2[nH]c2ccc(O)cc12,?,79.4µM*,50.1µM*,-73.0*,17.8µM*,17.8µM*,53.6*,·,·,·,ADP-Glo counter=-11.3%
